Inconclusive results are not listed. Active and inactive are the calls of the source. Unless noted, calls follow the shape of the dose curve; as a rule, active = well fitted curve in the direction sought with a large enough effect; inconclusive = small, poorly fitted or top-dose-only effect, or another doubt; inactive = no such curve, though single readings can be large; an effect the other way counts as inactive or inconclusive.
Key:
[1] = biological target: Cytochrome P450 3A4 (Homo sapiens) (UniProt P08684); assay: qHTS Assay for Inhibitors and Substrates of Cytochrome P450 3A4 (AID 884); also: nearly all actives have a fitted effect of over 50% in size; also: potency is read from the fitted curve at half-maximal effect; as to activity change, negative = inhibition: % is scaled to controls: 0 for no effect and ±100 for the full control effect
In short: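 Luminescent readout of luciferin produced by CYP3A4 (20 nM) dealkylation of Luciferin-PPXE, 25 uM (its KM). NADPH-driven reaction ran 60 min at RT after 10 min compound preincubation; data scaled to 57 uM ketoconazole as 100% inhibition.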

[2] = Confirmation and Secondary Assay for Modulators of Hemoglobin Beta Chain Splicing at IVS2 654 locus (AID 910);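 also: HeLa cells stably carrying EGFP split by mutant beta-globin IVS2-654 intron; per-well total GFP intensity by laser scanning cytometry after 2-day treatment; % of control where 0% means no effect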
In short: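 Readout: per-well total peak green fluorescence (488 nm ex, 500–520 nm em) from objects 5–250 µm, reflecting correct splicing of an EGFP-654 reporter. Compounds were applied for 2 days at 37 °C to overnight-plated HeLa EGFP-654 cells; controls were DMSO and 500 nM IVS2-654 PNA.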

[3] = Confirmation and Secondary Assay for Modulators of Hemoglobin Beta Chain Splicing at IVS2 705 locus (AID 930);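 also: HeLa cells stably expressing the EGFP-705 splicing reporter; GFP fluorescence per well restored by corrected splicing of the IVS2-705 intron in EGFP; % of control where 0% means no effect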
In short: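 Splice-correction reporter: EGFP cDNA split by beta-globin intron 2 bearing the 705 mutation, stably in HeLa. Compound incubation 2 days, 37C; fluorescent objects 5-250 µm summed per well.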

[4] = qHTS Assay for Lipid Storage Modulators (AID 1519; calls by dose curve; also: potency is read from the fitted curve at half-maximal effect; as to activity change, negative = inhibition: % is scaled to controls: 0 for no effect and ±100 for the full control effect); settings: Drosophila S3 cells, BODIPY lipid droplet/cell ratio, laser cytometry, cells loaded with oleic acid; for activity change, negative = inhibition: at 57.5 µM (top of the series)
In short: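 Cells seeded at 5,000 per well were treated with compounds over a concentration series and loaded with oleic acid (400 uM, as added). Lipid droplet fluorescence (488 nm excitation, 500-530 nm channel) was read by laser-scanning cytometry and normalized to 20 uM Triacsin C.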

[5] = biological target: Cytochrome P450 3A4 (Homo sapiens) (UniProt P08684); assay: qHTS Assay for Activators of Cytochrome P450 3A4 (AID 885); also: nearly all actives have a fitted effect of over 65% in size
In short: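 Using 20nM recombinant human CYP3A4 in potassium phosphate (200mM), substrate Luciferin-PPXE at 25uM, luminescent luciferin detection followed a 60-min RT NADPH reaction; data scaled to 57 uM ketoconazole.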

[6] = measured here: cell count channel max response
[7] = measured here: lipid channel max response

Chain of Cytochrome P450 3A4 (Homo sapiens) (P08684 whole entry, looked up): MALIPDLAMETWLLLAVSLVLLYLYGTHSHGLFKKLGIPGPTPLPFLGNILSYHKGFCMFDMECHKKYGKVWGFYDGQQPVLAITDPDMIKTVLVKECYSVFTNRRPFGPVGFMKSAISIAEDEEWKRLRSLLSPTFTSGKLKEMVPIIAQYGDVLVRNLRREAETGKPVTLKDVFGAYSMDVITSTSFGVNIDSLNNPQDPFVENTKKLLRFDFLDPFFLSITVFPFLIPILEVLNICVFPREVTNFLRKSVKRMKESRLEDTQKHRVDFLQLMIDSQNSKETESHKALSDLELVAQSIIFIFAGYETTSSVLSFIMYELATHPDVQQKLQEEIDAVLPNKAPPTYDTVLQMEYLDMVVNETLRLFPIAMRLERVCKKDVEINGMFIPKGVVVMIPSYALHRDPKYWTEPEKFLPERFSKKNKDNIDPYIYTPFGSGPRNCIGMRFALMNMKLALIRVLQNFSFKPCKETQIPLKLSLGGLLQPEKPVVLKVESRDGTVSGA

SMILES	Potency [1]	Potency [2]	Potency [3]	activity change, negative = inhibition [4]	max response [4, 6] [%]	max response [4, 7] [%]	Potency [5]	Potency [4]
COc1ccc(C(=O)/C=C/c2ccccc2)cc1	inactive	inactive	inactive	8.41% (inactive)	-9.97	-1.31		
COc1c(C(C)C)oc2cc3oc(=O)ccc3cc12	inactive	inactive	inactive	5.54% (inactive)	15.7	22.2		
CC(=O)OC1CC2C(C)(C)C(=O)CC[C@]2(C)C2CC[C@@]3(C)C(c4ccoc4)OC(=O)C4OC43[C@]12C (some centres not stated)	3.98 µM (active)	inactive	inactive	5.91% (inactive)	22.7	27.2	inactive	
CCC(=O)OC1C2CC3=C4CC(=O)OC(c5ccoc5)[C@]4(C)CCC3[C@@](C)(C2=O)C(CC(=O)OC)C1(C)C (some centres not stated)	inactive	inactive	inactive	-15.8% (inactive)	-7.4	-17		
C=C[C@](C)(O)CCC1C(=C)CC(O)C2C(C)(C)CCCC12C (some centres not stated)	1.58 µM (active)	inactive	inactive	10.1% (inactive)	7.01	14.1	inactive	
CC(C)CCCC(C)C1CCC2C3CC(O)[C@@]4(O)CC(O)CC[C@@]4(C)C3CC[C@@]12C (some centres not stated)	inactive	inactive	inactive	4.13% (inactive)	10.2	14.9		
COc1cc(O)c(C(C)=O)c(OC)c1	25.1 µM (active)	inactive	inactive	4.43% (inactive)	20	28.9	inactive	
CC(=O)OC1CC2C(C)(C)C(=O)C=C[C@]2(C)C2CC[C@@]3(C)C(c4ccoc4)OC(=O)C4O[C@@]43[C@]12C (some centres not stated)	12.6 µM (active)	inactive	inactive	-1.71% (inactive)	11.5	11.5	inactive	
CCCCCCCC/C=C/CCCCCCCCOP(=O)([O-])OCC[N+](C)(C)C	inactive	inactive	inactive	12.8% (inactive)	12.4	28.9		
C/C(=C\CO)CCC(C)CCCC(C)CCCC(C)C (configuration not stated)	inactive	inactive	inactive	6.09% (inactive)	8.07	14.9		
COC(=O)[C@]1(C)CCC[C@]2(C)c3ccc(C(C)C)cc3C(=O)CC12 (some centres not stated)	25.1 µM (active)	inactive	inactive	1.78% (inactive)	15.8	18.5	inactive	
COC(=O)CC1C2(C)CC34OC5(C)O[C@@]6(C7/C(=C(/O)C(C)C)C(=O)OC(c8ccoc8)[C@]7(C)C(OC(C)=O)C(OC(C)=O)[C@]6(O5)[C@@]13C)C(OC(C)=O)[C@]4(O)C2OC(=O)C(C)C (some centres not stated)	12.6 µM (active)	inactive	inactive	8.78% (inactive)	16.6	29.3	inactive	
C/C=C(\C)C(=O)OC1c2c(ccc3ccc(=O)oc23)OC(C)(C)C1OC(C)=O (configuration not stated)	25.1 µM (active)	inactive	inactive	-20.9% (inactive)	-0.795	-21.2	inactive	
CC(CC(O)C1OC1(C)C)C1CCC2(C)C3=CCC4C(C)(C)C(=O)CCC4(C)C3CC[C@@]12C (some centres not stated)	inactive	inactive	inactive	3.08% (inactive)	2.59	11		
COc1ccc2c(c1)OCC(Cc1ccc(O)c(OC)c1)C2=O (configuration not stated)	2 µM (active)	inactive	inactive	13.3% (inactive)	8.4	29.2	inactive	
COC(=O)CC1C(C)(C)C(OC(C)=O)C2[C@H](OC(C)=O)[C@]34O[C@]2(O)[C@]1(C)C3CC[C@]1(C)C4=CC(=O)OC1c1ccoc1 (some centres not stated)	2 µM (active)	inactive	inactive		-16.6	-68.9	inactive	15.8 µM (active)
Cc1c(S(=O)(=O)O)oc2c1C(=O)C(=O)c1c-2ccc2c1CCCC2(C)C	10 µM (active)	inactive	inactive	4.38% (inactive)	7.96	15.5	inactive	
CC(=O)OC1CC[C@]2(C)C(CC[C@@]3(C)C2C(=O)C=C2C4C(C)C(C)CC[C@@]4(C(=O)O)CCC23C)C1(C)C (some centres not stated)	25.1 µM (active)	inactive	inactive	0.887% (inactive)	18.2	20.8	inactive	
CC1OC(n2cc(F)c(=O)[nH]c2=O)C(O)C1O (configuration not stated)	inactive	inactive	inactive	5.38% (inactive)	14	19.9		
C=C1C2=CC(=O)OC(c3ccoc3)[C@]2(C)CCC1[C@]1(C)C=CC(=O)C(C)(C)C1CC(=O)OC (some centres not stated)	3.98 µM (active)	inactive	inactive	-2.8% (inactive)	12.4	11.5	inactive	
CC(C)C(C)/C=C/C(C)C1CCC2C3=CC=C4CC(O)CCC4(C)C3CCC21C (configuration not stated)	inactive	inactive	inactive	4.22% (inactive)	8.27	15.2		
CC1=C(/C=C/C(C)=C/C=C/C(C)=C/C=C/C=C(C)/C=C/C=C(C)/C=C/C(=O)[C@]2(C)CC(O)CC2(C)C)C(C)(C)CC(O)C1 (some centres not stated)	inactive	inactive	inactive	7.14% (inactive)	11.8	22.4		
COc1ccc(CC(=O)c2ccc(O)cc2O)cc1	12.6 µM (active)	inactive	inactive	4.14% (inactive)	-22.7	-16.5	inactive	
CC(C)C1=CC2=CC[C@@H]3[C@](C)(CO)CCC[C@]3(C)C2CC1 (some centres not stated)	inactive	inactive	inactive	1.89% (inactive)	10.4	14.9		
CC(=O)O[C@@]1(C(C)=O)CCC2C3C=C(Cl)C4=CC(=O)CC[C@]4(C)C3CC[C@]21C (some centres not stated)	inactive	inactive	inactive	-2.19% (inactive)	-10.2	-9.83		

SMILES	Potency [1]	Potency [2]	Potency [3]	activity change, negative = inhibition [4]	max response [4, 6] [%]	max response [4, 7] [%]	Potency [5]	Potency [4]
CNC(CC(=O)O)C(=O)O (configuration not stated)	inactive		inactive	0.835% (inactive)	10.8	11.7		
OCC1OC(n2cnc3c(Cl)ncnc32)C(O)C1O (configuration not stated)	inactive	inactive	inactive	1.41% (inactive)	10.1	10.3		
CC12CCCC(O)(C1)C1CC(C)(C)C1CC2 (configuration not stated)	inactive	inactive	inactive	4.18% (inactive)	-0.674	2.69		
CCc1ccc2c(O)c3c(cc2c1C(=O)OC)C(=O)c1c(O)ccc(O)c1C3=O	inactive	inactive	inactive	12.8% (inactive)	5.77	24.1		
O=C(/C=C/c1ccccc1)c1ccc(O[C@H]2OC(CO)C(O)C(O)C2O)cc1O (some centres not stated)	inactive	inactive	inactive	-0.595% (inactive)	18.3	22.6		
CCCCCCCCCCCCCCC(C(=O)OC)C(O)(CC(=O)OC)C(=O)OC (configuration not stated)	inactive	inactive	inactive	-24% (inactive)	-1.14	-26.9		
CCCCCCCCCCCCCCC(C(=O)O)C(O)(CC(=O)OC)C(=O)O (configuration not stated)	inactive	inactive	inactive	5.93% (inactive)	16.5	25.2		
O=C(/C=C/c1ccccc1)c1ccc(O)cc1O		inactive	inactive	-11.9% (inactive)	1.3	-11.1	inactive	
CC(=O)C1CCC2C3CCC4=CC(=O)CC[C@@]4(C)C3CC[C@]12C (some centres not stated)	inactive	inactive	inactive	4.88% (inactive)	4.44	13.5		
COc1ccc(-c2coc3cc(O)ccc3c2=O)c(O)c1O	inactive	inactive	inactive	8.68% (inactive)	-1.1	7.57		
CC(=O)O[C@@]1(C(C)=O)CCC2C3C=C(C)C4=CC(=O)CCC4(C)C3CCC21C (some centres not stated)	inactive		inactive	3.94% (inactive)	7.28	12.7		
C#CCCCCCCCCCCCc1ccco1		inactive	inactive	2.25% (inactive)	8.94	11.4	inactive	
CC(=O)OC1CC2C(C)(C)C(=O)C3OC3[C@]2(C)C2CC[C@@]3(C)C(c4ccoc4)OC(=O)C4OC43[C@]12C (some centres not stated)	inactive	inactive	inactive	-0.845% (inactive)	-15.4	-5.43		
CCOc1cccc(C(=O)c2ccc(O)c(O)c2O)c1	inactive		inactive	3.56% (inactive)	9.44	-1.04		
O=c1c(O)cccc2cc(O)c(O)c(O)c12		inactive		9.52% (inactive)	11.8	24.4	inactive	
C=CC(C1=CC(=O)C(OC)=CC1=O)c1ccc(O)cc1 (configuration not stated)		inactive	inactive	12.9% (inactive)	1.65	16.7	inactive	
C=C1CC[C@@H]2O[C@@]2(C)CC[C@H]2[C@H]1CC2(C)C				1.31% (inactive)	22.2	21.2	inactive	
O=c1c(O)c(-c2ccccc2)oc2cc(O)ccc12		inactive	inactive	6.29% (inactive)	-1.89	5.57	inactive	
CSC(N)=NCCCC(N)C(=O)O (configuration not stated)	inactive	inactive	inactive	1.56% (inactive)	5.01	8.49		
COC(=O)/C=C/C(C)=C/C=C/C(C)=C/C=C/C=C(C)/C=C/C=C(C)/C=C/C(=O)O	inactive	inactive	inactive	5.02% (inactive)	17.2	24.2		
CC(C)CCCC(C)C1CCC2C3C(=O)C=C4CC(O)CC[C@@]4(C)C3CC[C@@]12C (some centres not stated)	inactive	inactive	inactive	-2.06% (inactive)	8.46	5.18		
C=CCCCCCCCCCCCc1ccco1	inactive	inactive	inactive	3.13% (inactive)	16.1	21.7		
CC1=C(C(=O)O)N2C(=O)C(NC(=O)C(N)C3=CCC=CC3)C2SC1 (configuration not stated)	inactive	inactive	inactive	10.8% (inactive)	14	29.2		
Cc1cc(O)c2c(c1O)C(=O)c1c(O)cc(C)c(O)c1C2=O	inactive	inactive	inactive	6.96% (inactive)	-16.3	-8.79		
COc1ccc(-c2cc(=O)c3c(O)c(OC)c(O[C@@H]4OC(COC5OC(C)C(O)C(O)[C@@H]5O)C(O)C(O)C4O)cc3o2)cc1 (some centres not stated)	inactive	inactive	inactive	4.35% (inactive)	13.3	15.5		

From PubChem BioAssay (NCATS)
